Measured values: PubChem BioAssay (NCI)
The panel holds about 79,000 compounds, 15% with a hit somewhere; the sample as a whole holds those more often. Rule as the data show it: active = growth inhibition above about 70%; inactive = the rest.

Tests used:
[1] = NCI Yeast Anticancer Drug Screen. Data for the rad50 strain (AID 155);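 also: 0% = growth of vehicle-only cultures of the same strain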; details: S. cerevisiae rad50 strain growth inhibition; at 50.0 µM; stronger effect = higher value
Method in brief: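 A DNA repair-deficient yeast mutant serves as the test organism; compound-induced growth inhibition is calculated against vehicle-treated cells.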

[2] = NCI Yeast Anticancer Drug Screen. Data for the mec2-1 strain (AID 157); details: S. cerevisiae mec2-1 strain, at 50.0 µM, stronger effect = higher value
Method in brief: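 Growth inhibition is read against vehicle-treated controls after compound exposure of the mec2-1 yeast strain, which is defective in DNA damage repair or cell cycle control.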

[3] = NCI Yeast Anticancer Drug Screen. Data for the sgs1 mgt1 strain (AID 161);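 also: 0% = growth of cultures given vehicle only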; details: S. cerevisiae sgs1 mgt1 strain, at 50.0 µM, stronger effect = higher value
Method in brief: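 Growth of a repair-deficient yeast mutant was monitored after compound treatment and expressed as inhibition relative to vehicle-treated cultures.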

[4] = NCI Yeast Anticancer Drug Screen. Data for the cln2 rad14 strain (AID 165);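 also: 0% = growth equal to vehicle treated cultures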; details: S. cerevisiae cln2 rad14 strain, at 50.0 µM, stronger effect = higher value
Method in brief: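 Growth inhibition, relative to vehicle-treated controls, is the read-out. The test organism is a yeast strain with defined genetic alterations, cln2 rad14.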

[5] = NCI Yeast Anticancer Drug Screen. Data for the bub3 strain (AID 167); details: S. cerevisiae bub3 mutant strain, at 50.0 µM, stronger effect = higher value
Method in brief: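 Inhibition values come from growth of compound-treated mutant yeast normalised to vehicle-treated controls.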

[6] = NCI Yeast Anticancer Drug Screen. Data for the mlh1 rad18 strain (AID 175); details: S. cerevisiae mlh1 rad18 strain growth inhibition; at 50.0 µM; stronger effect = higher value
Method in brief: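 Cells of a genetically altered yeast strain, deficient in DNA damage repair, were treated with compound. Their growth was then compared with that of vehicle-treated cultures to give inhibition.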

Measured: growth inhibition

O=C(NCc1ccc(Cl)c(Cl)c1)Nc1ccccc1F
inactive: [1] 11% | [2] 11.1% | [3] 6.1% | [4] 9.65% | [5] 20.4% | [6] 7.05%

Nc1nnc(-c2ccccc2)s1
inactive: [1] -11.8% | [2] 5.95% | [3] 2.2% | [4] 13.8% | [5] 5.85% | [6] 5.05%

CN(C)c1ccc(/C=C(\NC(=O)c2ccccc2)C(=O)NC(CC(=O)O)C(=O)O)cc1 (stereo unspecified)
inactive: [1] 10.2% | [2] 1.45% | [3] 17.9% | [4] 7% | [5] -0.25% | [6] -0.55%

Cc1ccc(SCC(CF)OC(C)n2cnc3c(Cl)nc(N)nc32)cc1 (stereo unspecified)
inactive: [1] 14.3% | [2] 1.05% | [3] 30.6% | [4] 39.6% | [5] 41.7% | [6] -36.7%

O=C1OCC=C1COC1OC(CO)C(O)C(O)C1O (stereo unspecified)
inactive: [1] -6.35% | [2] 3.55% | [3] -12.8% | [4] 5.05% | [5] -11.9% | [6] -41.7%

CN(C)CCCNC(=O)/C=C\C(=O)O
inactive: [1] 5.8% | [2] 3.9% | [3] 0.15% | [4] -4.9% | [5] 2.6% | [6] -6.15%

CN(CCO)c1nc2c(c(=O)[nH]1)CCC2
inactive: [1] -3.55% | [2] -21.8% | [3] -43% | [4] -5.25% | [5] -19.4% | [6] -21.8%

CC(=O)N(C(C)=O)c1cc2c3ccccc3ccc2c2ccccc12
inactive: [1] 22.4% | [2] -6.3% | [3] 31.1% | [4] 15.1% | [5] 32.8% | [6] 29.4%

COc1cccc(C(=O)O)c1O
inactive: [1] -16.9% | [2] -11.8% | [3] -15.3% | [4] -8.8% | [5] -19.9% | [6] -7.7%

OCC1c2ccccc2C(CO)c2c1ccc1ccccc21 (stereo unspecified)
inactive: [1] -0.3% | [2] -2.3% | [3] -7.1% | [4] 11.1% | [5] -9.15% | [6] 4.45%

Nc1ccc([N+](=O)[O-])c(C(F)(F)F)c1
inactive: [1] 14.1% | [2] -33.6% | [3] 4.25% | [4] -14.4% | [5] -6.55% | [6] 22.6%

COc1ccccc1C(O)(c1ccccc1OC)C1(O)CCCCC1
inactive: [1] -10.2% | [2] -2% | [3] -5% | [4] 13.8% | [5] -0.1% | [6] 1.15%

CCCCCCC(N)=O
inactive: [1] 8.1% | [2] 2.1% | [3] -4.05% | [4] -26.9% | [5] -6.45% | [6] 9.75%

CCC(C#N)N(Cc1cccc(CN(C(C)=O)C(C#N)CC)c1)C(C)=O (stereo unspecified)
inactive: [1] -5.9% | [2] -11.7% | [3] -4.15% | [4] -29.9% | [5] -25.7% | [6] -43.9%

CCn1c(=O)c(Cl)c2n(C)c3ccccc3n2c1=O
inactive: [1] -6.2% | [2] -7.7% | [3] -2.85% | [4] -4.4% | [5] 10.6% | [6] -1.05%

CCOC(=O)c1ncn2c1[nH]c(=O)c1ccccc12
inactive: [1] -6.95% | [2] -16.6% | [3] -8.9% | [4] 1.2% | [5] -9.5% | [6] -10.6%

CC(=O)N1c2ccccc2S(=O)(=O)c2ccccc21
inactive: [1] 1.6% | [2] 12.7% | [3] 0.75% | [4] -15.9% | [5] 2.05% | [6] 0.25%

CCOC(=O)CCCCCC(=O)OCC
inactive: [1] 4% | [2] 0.25% | [3] -2.7% | [4] 4.1% | [5] 12.8% | [6] 1.8%

COC(=O)C(CNc1ccc(S(N)(=O)=O)cc1)=[N+]=[N-]
inactive: [1] 7.4% | [2] 13.3% | [3] 0.95% | [4] -12.8% | [5] 6.25% | [6] 11.2%

CC(=O)OC1COC([n+]2cccc(C(N)=O)c2)C(OC(C)=O)C1OC(C)=O (stereo unspecified)
inactive: [1] -36.5% | [2] -22.7% | [3] -25.9% | [4] -32.6% | [5] -9.95% | [6] -20%

O=C1NC(=O)C2(CC3CCCCC3CC2c2ccccc2)N1 (stereo unspecified)
inactive: [1] 17.1% | [2] 13.3% | [3] 12.8% | [4] 3.1% | [5] 10.3% | [6] 10.9%

Cc1ccccc1NP1(Nc2ccccc2C)=NP(Nc2ccccc2C)(Nc2ccccc2C)=NP(Nc2ccccc2C)(Nc2ccccc2C)=NP(Nc2ccccc2C)(Nc2ccccc2C)=N1
inactive: [1] 0.8% | [2] -0.9% | [3] 23.6% | [4] -5.3% | [5] -6.95% | [6] -9.7%

CCc1nnc(CC)n1N
inactive: [1] 46.2% | [2] -7.05% | [3] 41.8% | [4] -10.6% | [5] 16.4% | [6] 38.2%

O=C(Cl)C(Cl)(c1ccccc1)c1ccccc1
inactive: [1] 2.15% | [2] 13.6% | [3] 4.15% | [4] -6.9% | [5] 17.1% | [6] 3.75%

CCN(CC)c1ccc(NC(=S)Nc2ccc(N(CC)CC)cc2)cc1
inactive: [1] 23.3% | [2] -0.5% | [3] 4.95% | [4] -66% | [5] 22.2% | [6] -22.9%

O=c1c2ccccc2nnn1O
inactive: [1] 12.8% | [2] 0.2% | [3] 4.55% | [4] -23.1% | [5] -5.95% | [6] 6.45%

OCCCNc1nc2cc(Cl)ccc2o1
inactive: [1] 9.2% | [2] 22.6% | [3] 16.1% | [4] -31.1% | [5] 7.9% | [6] -14.9%

C/C(CCl)=N/NC(N)=S
inactive: [1] -13.2% | [2] -2.5% | [3] -18.4% | [4] 7% | [5] -11.9% | [6] -12.5%

O=C(C[n+]1ccccc1)c1ccccc1
inactive: [1] 1.75% | [2] -4.4% | [3] -2.4% | [4] -18.5% | [5] 9.45% | [6] 30.7%

N#CC(NCCc1ccccc1)c1ccccc1 (stereo unspecified)
inactive: [1] 2.45% | [2] -3.1% | [3] -32.8% | [4] -20.1% | [5] -56.7% | [6] -3.95%

CCOC(=O)C(=N\Nc1cc(C)cc(C)c1)/C(C)=N\NC(N)=S
inactive: [1] 25.1% | [2] 38.8% | [3] 20.1% | [4] 57.5% | [5] 58.5% | [6] 45.6%

CCCS(=O)(=O)CCC(=O)c1ccccc1
inactive: [1] -4% | [2] -7.9% | [3] -9% | [4] -13.8% | [5] 0.85% | [6] 2.7%

CCCCCCC1(/C=C\c2ccccc2Cl)OCCO1
inactive: [1] 37.6% | [2] 31.5% | [3] 37.5% | [4] -9.6% | [5] 16.9% | [6] 23.3%

CCOC(=O)CCC(NC(=O)C(N)c1ccc([N+](=O)[O-])cc1)C(=O)NC(CCC(=O)OCC)C(=O)OCC (stereo unspecified)
inactive: [1] -5.4% | [2] -7.5% | [3] 1.2% | [4] 0.5% | [5] -2.55% | [6] 4.55%

CC/C=N/NC(=O)OCC
inactive: [1] -9.8% | [2] -4.85% | [3] -13.9% | [4] 1.1% | [5] -3.3% | [6] -6.85%

CCC[n+]1ccc(CCS(=O)(=O)c2ccc(N)cc2)cc1
inactive: [1] 6.15% | [2] -6.55% | [3] 1.9% | [4] -6% | [5] 21.4% | [6] -16.7%
